Test results published in ChEMBL document CHEMBL3988442, “University of Dundee, Small-Polar-MMV Screening Library” (2021).

Assays:
[1] = biological target: T1, Aspartate--tRNA(Asp/Asn) ligase (Mycobacterium tuberculosis (strain ATCC 25618 / H37Rv)) (UniProt P9WFW3); assay: Assay for Asp RNA synthetase-1 from Mycobacterium tuberculosis; format: functional; design: scale not given: direction of the effect not stated beside the values; conditions: 30 µM; further: in the data most compounds retested in dose-response had high values
T1 sequence (whole entry): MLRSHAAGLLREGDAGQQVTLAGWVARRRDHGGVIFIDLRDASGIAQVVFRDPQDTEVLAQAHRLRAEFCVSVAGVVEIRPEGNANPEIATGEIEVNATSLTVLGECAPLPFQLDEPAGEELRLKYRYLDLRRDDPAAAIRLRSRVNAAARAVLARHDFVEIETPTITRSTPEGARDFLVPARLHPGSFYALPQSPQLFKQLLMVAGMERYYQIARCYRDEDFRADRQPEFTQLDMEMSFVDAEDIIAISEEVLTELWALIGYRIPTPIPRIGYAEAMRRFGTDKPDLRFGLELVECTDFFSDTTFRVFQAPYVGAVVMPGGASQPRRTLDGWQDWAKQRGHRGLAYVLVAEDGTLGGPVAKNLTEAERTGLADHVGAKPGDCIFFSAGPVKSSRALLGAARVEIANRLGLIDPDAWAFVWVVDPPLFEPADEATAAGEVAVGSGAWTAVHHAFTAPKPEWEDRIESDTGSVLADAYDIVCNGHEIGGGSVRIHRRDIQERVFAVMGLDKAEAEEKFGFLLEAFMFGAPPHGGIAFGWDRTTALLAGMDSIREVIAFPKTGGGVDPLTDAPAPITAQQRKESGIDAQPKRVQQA

[2] = biological target: Shiga toxin 2 (Escherichia coli O157:H7) (UniProt P09385+P09386); assay: E. coli 0.157:H7 Shiga Toxin SOP - stx2 screening assay; format: functional; design: scale not given: direction of the effect not stated beside the values; conditions: 30 µM

Row | Structure (SMILES) | Percent Effect [1] | Percent Effect [2]
1 | CCOc1c(Cl)cccc1NCc1cc(C)on1 | -1.21% | -64.7%
2 | c1ccc(COC2CCN(c3cncc(-n4cccn4)n3)CC2)cc1 | -3.76% | -38.3%
3 | O=C(NCc1ccccn1)NC1CCOc2ccccc21 (stereo not given) | -6.21% | -20.3%
4 | Cn1ccnc1COc1ccc(CN2CCN(CCO)CC2)cc1 | -5.49% | -50.7%
5 | COc1ccc(OCc2sc(C3(O)CCCNCC3)nc2C)cc1 (stereo not given) | 5.08% | 7.21%
6 | CCN(Cc1ccco1)C(=O)c1cc(OC)c2c(c1)OCCO2 | 3.71% | -2.41%
7 | Cc1c(F)cc(C(=O)O)cc1S(=O)(=O)Nc1ccc2c(c1)OCCO2 | 2.32% | 10.9%
8 | CCc1noc(C(C)N(C)CC(=O)Nc2c(C)cccc2C)n1 (stereo not given) | -10.4% | 10.3%
9 | CCO[C@@H]1CO[C@@]2(CCCN(S(=O)(=O)c3cccnc3)C2)C1 | 9.04% | -20%
10 | CCc1c(C)nn(CCNC(=O)C2CCCN(C(=O)N(C)C)C2)c1C (stereo not given) | -4.11% | 20%
11 | Cc1nc(CN2CCCN(C(=O)C3(C#N)CCCCC3)CC2)cs1 | 1.34% | 11.8%
12 | CC(C)(CO)NC(=O)C1CCC(=O)N(Cc2ccc(Cl)cc2)C1 (stereo not given) | -3.12% | 0.664%
13 | CCOCCCC(=O)NCc1cn2cc(Br)ccc2n1 | 0.599% | -66%
14 | CCc1nnsc1C(=O)N1CCCN(Cc2nccn2C)CC1 | 1.58% | 15.5%
15 | CN(C)C(=O)CNC(=O)CCn1ncc2c(Cl)cccc21 | -0.813% | -27.9%
16 | O=C(C1=CCCC1)N1C[C@@H]2COC[C@]2(COc2cccnc2)C1 | -3.68% | 1.76%
17 | Cc1cnn(CC2CCCN2C(=O)c2ccc3cc[nH]c3c2)c1 (stereo not given) | -4.26% | 1.09%
18 | Cc1ccc(-n2nnc(CC(=O)N3CCSCC3)c2C)cc1 | 2.79% | -35.4%
19 | COc1ccc(CNC(=O)NC2CCC(O)CC2)c(C(F)(F)F)c1 (stereo not given) | 2.84% | 3.3%
20 | O=C(NCC1CC1)[C@H]1CC[C@@H]2[C@@H](CCN2Cc2ccoc2)O1 | -5.12% | 0.319%
21 | Fc1ccccc1CN1C[C@@H](OCc2ccncc2)[C@H]2OCCC[C@H]21 | 2.94% | -45.1%
22 | COc1ccc(C(=O)Nc2cnn(CC(=O)NC3CCCC3)c2)c(O)c1 | 1.25% | -54.5%
23 | CCc1nc(C2CCCN2C(=O)CCc2cccs2)no1 (stereo not given) | -0.641% | 24%

Row | Structure (SMILES) | Percent Effect [1] | Percent Effect [2]
24 | NC(=O)C1(Cc2ccccc2-c2ccccc2)CCCN(CC2CC2)C1 (stereo not given) | 2.13% | -5.72%
25 | COCCNC(=O)NCCc1ccn(-c2ccccc2)n1 | -4.41% | 3.32%
26 | CNC(=O)CS(=O)(=O)C1CCN(S(=O)(=O)c2c(F)cccc2F)CC1 | -1.03% | -5.55%
27 | Cn1ccnc1-c1cccc(NC(=O)NCCN2CCOCC2)c1 | 4.54% | -60.9%
28 | CCc1nc(C2CCCN(C(=O)c3cnn(CC)c3)C2)no1 (stereo not given) | 2.22% | 3.55%
29 | CN(C)S(=O)(=O)N1CC[C@]2(C[C@H](Oc3cccnc3)CO2)C1 | 9.53% | -27.2%
30 | Cn1ccnc1CN1CCCN(C(=O)c2ccc(Cl)o2)CC1 | -4.19% | 17.7%
31 | Cn1ccnc1CN1CC[C@@H](NS(C)(=O)=O)[C@@H]1Cc1cccnc1 | -0.168% | -4.31%
32 | CCS(=O)(=O)N(C)C1CCN(C(=O)c2cccc(Cl)c2)CC1 | -0.493% | 14.8%
33 | CC(C)c1cc(NCC(O)c2ccc(F)cc2)n2nccc2n1 (stereo not given) | -1.84% | 7.39%
34 | CN1CC(=O)N(c2cccc(F)c2)CC12CCNC2 (stereo not given) | -4.35% | -4.44%
35 | COc1cc(C(=O)N(Cc2ccc(F)cc2)C2CC2)cc2c1OCCO2 | 9.07% | -12.1%
36 | COc1nc(C)cc(C)c1CNC(=O)N(C)Cc1cnn(C)c1 | 4.2% | 6.51%
37 | CC1CN(CC(=O)Nc2nncs2)CCN1c1nccs1 (stereo not given) | 4.78% | 27.5%
38 | O=C(c1ccno1)N1CC[C@@H]2O[C@@H](COCCN3CCCC3)CC[C@@H]21 | -0.779% | -4.5%
39 | CCc1nc(C2CCCN2C(=O)c2cc(C3CC3)[nH]n2)no1 (stereo not given) | -7.78% | 8.24%
40 | Cc1cnccc1CN1C[C@@H](O)[C@H](Oc2cccc(F)c2)C1 | -1.59% | -1.74%
41 | Cc1occc1C(=O)N1CC[C@@H](N2CCOCC2)[C@@H]1Cc1ccccc1 | 7.49% | 6.03%
42 | CC(C)(O)CN1CCN(C(=O)c2cc(Cl)cc3cccnc23)CC1 | -3.59% | -18%
43 | Cc1nc(CNC(=O)NCC(O)c2ccc(F)cc2F)cs1 (stereo not given) | -6.13% | -21.6%
44 | Fc1ccc2c(c1)C(NCc1nnc3n1CCCCC3)CCCO2 (stereo not given) | -3.62% | -12.2%
45 | Cc1ccc(Cl)cc1N1CCC(CNC(=O)CC(F)(F)F)C1 (stereo not given) | -1.19% | -45.5%
